This assay addresses Voltage-dependent N-type calcium channel subunit alpha-1B (Homo sapiens) (UniProt Q00975). The assay can be described thus: inhibitors of Mint1-CaV2.2 protein interaction, biochemical, HTRF (AID 2073). Particulars: at 20 µM, stronger effect = higher value. For orientation: Time-resolved FRET reads energy transfer from a long-lived donor to a nearby acceptor.
[1] abbreviates: measured here: average of repeat tests.

In PubChem BioAssay AID2073 (Sanford-Burnham Center for Chemical Genomics, 2009) one finds inhibition data, which are given here for 60 compounds.

The structures appear in SMILES notation. The campaign covered roughly 290,000 compounds. About 570 (0.2%) were called active. Inconclusive results (about 1%) are left out. Rule as the data show it: active = inhibition mostly above about 51% (no sharp cut-off); inconclusive = no clear call, values can overlap the other calls; inactive = mostly below about 53%. Only a selection was taken, and actives are over-represented in it overall.

Sequence of Voltage-dependent N-type calcium channel subunit alpha-1B (Homo sapiens) (Q00975 whole entry, looked up): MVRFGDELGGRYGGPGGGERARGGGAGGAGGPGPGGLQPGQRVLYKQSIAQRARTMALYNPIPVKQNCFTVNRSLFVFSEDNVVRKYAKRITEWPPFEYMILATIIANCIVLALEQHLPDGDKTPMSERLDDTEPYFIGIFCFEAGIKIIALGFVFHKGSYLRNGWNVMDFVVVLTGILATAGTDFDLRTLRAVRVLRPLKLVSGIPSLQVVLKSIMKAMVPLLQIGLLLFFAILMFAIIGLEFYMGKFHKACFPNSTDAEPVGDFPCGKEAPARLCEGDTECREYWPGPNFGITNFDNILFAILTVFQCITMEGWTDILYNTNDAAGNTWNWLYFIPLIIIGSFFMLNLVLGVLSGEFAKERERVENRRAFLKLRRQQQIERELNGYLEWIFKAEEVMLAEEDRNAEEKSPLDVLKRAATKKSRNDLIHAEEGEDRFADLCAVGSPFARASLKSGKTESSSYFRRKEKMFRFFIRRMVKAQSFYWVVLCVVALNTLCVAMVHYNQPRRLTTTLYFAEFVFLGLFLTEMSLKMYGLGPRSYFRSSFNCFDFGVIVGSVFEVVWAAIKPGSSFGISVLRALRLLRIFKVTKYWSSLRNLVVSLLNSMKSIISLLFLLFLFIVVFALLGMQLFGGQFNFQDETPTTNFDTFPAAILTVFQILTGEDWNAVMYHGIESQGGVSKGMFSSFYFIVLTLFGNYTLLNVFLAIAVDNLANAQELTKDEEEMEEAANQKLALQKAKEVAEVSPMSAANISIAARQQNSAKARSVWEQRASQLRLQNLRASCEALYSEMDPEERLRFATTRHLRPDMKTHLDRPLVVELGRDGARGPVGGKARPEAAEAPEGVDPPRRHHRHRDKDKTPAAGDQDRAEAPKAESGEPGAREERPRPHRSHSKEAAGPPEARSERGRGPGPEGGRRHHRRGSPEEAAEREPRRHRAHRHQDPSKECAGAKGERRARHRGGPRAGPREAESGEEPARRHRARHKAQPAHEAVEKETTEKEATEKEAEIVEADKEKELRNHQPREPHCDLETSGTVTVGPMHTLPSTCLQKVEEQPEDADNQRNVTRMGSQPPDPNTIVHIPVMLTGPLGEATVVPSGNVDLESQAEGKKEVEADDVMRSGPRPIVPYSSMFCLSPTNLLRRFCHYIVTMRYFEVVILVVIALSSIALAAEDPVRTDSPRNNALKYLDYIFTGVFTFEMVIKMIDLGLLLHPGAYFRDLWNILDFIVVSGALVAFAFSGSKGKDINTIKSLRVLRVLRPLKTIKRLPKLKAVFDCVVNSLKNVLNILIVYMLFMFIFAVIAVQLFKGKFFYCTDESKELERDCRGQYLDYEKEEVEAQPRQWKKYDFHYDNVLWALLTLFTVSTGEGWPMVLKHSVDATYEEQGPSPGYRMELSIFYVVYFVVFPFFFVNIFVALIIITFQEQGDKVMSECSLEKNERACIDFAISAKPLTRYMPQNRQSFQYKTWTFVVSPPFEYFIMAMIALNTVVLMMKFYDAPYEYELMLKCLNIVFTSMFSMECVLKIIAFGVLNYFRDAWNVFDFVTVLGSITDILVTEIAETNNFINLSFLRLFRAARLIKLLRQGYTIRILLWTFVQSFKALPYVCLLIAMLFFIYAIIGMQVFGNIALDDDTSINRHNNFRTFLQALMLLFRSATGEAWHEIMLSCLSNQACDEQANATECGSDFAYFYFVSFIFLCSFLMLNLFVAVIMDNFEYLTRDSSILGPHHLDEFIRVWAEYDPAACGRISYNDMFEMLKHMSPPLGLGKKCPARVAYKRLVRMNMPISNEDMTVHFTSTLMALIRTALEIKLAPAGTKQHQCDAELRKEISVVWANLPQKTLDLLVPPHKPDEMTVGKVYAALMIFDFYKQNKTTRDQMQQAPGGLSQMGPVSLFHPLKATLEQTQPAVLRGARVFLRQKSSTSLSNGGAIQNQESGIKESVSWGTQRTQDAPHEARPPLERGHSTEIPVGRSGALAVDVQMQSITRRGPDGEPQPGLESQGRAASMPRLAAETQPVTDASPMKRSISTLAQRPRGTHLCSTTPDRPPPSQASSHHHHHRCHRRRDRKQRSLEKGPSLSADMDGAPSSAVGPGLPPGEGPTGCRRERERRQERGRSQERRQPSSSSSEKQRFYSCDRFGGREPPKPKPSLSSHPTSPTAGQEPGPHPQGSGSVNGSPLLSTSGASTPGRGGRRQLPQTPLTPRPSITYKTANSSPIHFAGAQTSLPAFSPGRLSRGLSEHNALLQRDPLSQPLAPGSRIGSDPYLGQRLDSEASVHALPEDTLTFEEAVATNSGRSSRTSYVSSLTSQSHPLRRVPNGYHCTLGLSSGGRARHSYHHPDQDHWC

Turning to `CC(=O)c1ccc(N2CCN(C(=O)c3nn(C)c4c3CS(=O)(=O)c3ccccc3-4)CC2)cc1`, the inhibition (in general, the drop in the measured response relative to a control, in per cent) is 9% (inactive).

`COc1ccc(OC)c(C(=O)NC(CC(N)=O)c2ccc(NCC3CC3)c([N+](=O)[O-])c2)c1` (centres undefined): the inhibition is -4.2% (inactive).

For `N#Cc1c(-c2ccccc2)cc(-c2ccco2)c(C#N)c1N`, the inhibition was 53.5% (active).

For the compound `COc1ccccc1-c1cc(C(=O)Nc2cc(C)n(Cc3ccc(Cl)cc3)n2)no1`, the inhibition was 7.9% (inactive).

Turning to `COc1ccc(C2=CC(c3c(C)nn(-c4ccccc4)c3Cl)n3nnnc3N2)cc1OC` (centres undefined), the inhibition is 24.3% (inactive).

With `CCCCOc1ccc(-c2cc(C(F)(F)F)c(C#N)c(SCC(=O)O)n2)cc1`, the inhibition was 60.7% (active).

Turning to `COc1ccccc1NC(=O)Cc1cccs1`, the inhibition was -5.5% (inactive).

For the compound `O=C(/C=C/c1ccc(Cl)cc1)N(Cc1ccccc1)c1ccccn1`, the inhibition is 22.8% (inactive).

Regarding `O=S(=O)(/N=C(/Nc1ccccc1)c1ccccc1O)c1ccccc1`, the inhibition is -7.3% (inactive).

Turning to `CCc1cccc(CC)c1NC(=O)c1cccc(N)c1`, the inhibition is 2.5% (inactive).

Take `COc1cc(/C=C2\SC(=N)N(c3ccc4c(c3)OCO4)C2=O)cc(OC)c1O`: the inhibition was -8.5% (inactive).

Turning to `O=c1[nH]c(C2CCCN(S(=O)(=O)c3ccc(F)cc3)C2)nc2c1nnn2Cc1ccccc1` (centres undefined), the inhibition was -1% (inactive).

With `Cc1ccc(Nc2c(-c3ccccn3)nc3cc(C)ccn23)cc1`, the inhibition was 50.4% (active).

For the compound `COc1ccc(/C=C(/CC(=O)Nc2ccccc2)c2nc3ccccc3s2)cc1`, the inhibition was 13% (inactive).

Turning to `COc1cc2c(cc1NC(=S)NC(=O)/C=C/c1ccc(OC)c(OC)c1)oc1ccccc12`, the inhibition was 14.5% (inactive).

`COC(=O)c1ccccc1NC(=O)CN1CCC(NC(=O)c2ccc(C)cc2)CC1`: the inhibition was -3.1% (inactive).

For the compound `CC(C)(C)NC(=O)CSC(=Nc1cccc(F)c1)NC#N`, the inhibition is -25.9% (inactive).

Take `COCCn1c(=NC(=O)c2cc(Cl)sc2Cl)sc2cc(S(N)(=O)=O)ccc21`: the inhibition was 38.7% (inactive).

`Cc1ccc(NC(=O)c2c3c(nc4ccccc24)CCC3)cc1S(=O)(=O)N(C)C`: the inhibition is 53.6% (inactive). Also, the inhibition under setting [1] is 31.4%.

With `Cc1ccc(-c2cc(-c3ccco3)c3c(N)c(C(=O)NN)oc3n2)cc1`, the inhibition was 55.5% (inactive). Further, the inhibition under setting [1] was 31.3%.

As to `O=C(NNC(=S)NC(=O)c1ccccc1)c1ccc([N+](=O)[O-])cc1`, the inhibition was -13% (inactive).

For the compound `Cc1ccc(/C=C/c2nc3ccccc3[nH]2)o1`, the inhibition was 44.8% (inactive).

For `N#CC1=C2SCN(c3ccccc3)CN2C(=O)CC1c1ccccc1Cl` (centres undefined), the inhibition was 57.1% (inactive). Moreover, the inhibition under setting [1] is 35.2%.

Regarding `CC1(C)CC(NC(=O)c2ccccc2C(=O)NC2CC(C)(C)NC(C)(C)C2)CC(C)(C)N1`, the inhibition was 32.5% (inactive).

For `COc1ccc(-n2nc(C(=O)NCC(=O)NCCCN3CC(C)CC(C)C3)c3ccccc3c2=O)cc1` (centres undefined), the inhibition was 3.3% (inactive).

Turning to `O=C(CSc1nnc(SCc2ccccc2)s1)N/N=C/C=C\c1ccco1`, the inhibition is 79.7% (inactive). For the same compound, the inhibition under setting [1] worked out at 18.4%.

Take `O=C(NCc1cccnc1)NC(=O)c1ccc(Cl)cc1`: the inhibition was -3% (inactive).

Consider `N#Cc1c(-c2cccc(Br)c2)cc(-c2ccco2)[nH]c1=O`, for which the inhibition was 53.9% (active).

As to `N=C1S/C(=C\c2ccc(-c3ccccc3C(=O)O)o2)C(=O)N1c1ccc2c(c1)OCO2`, the inhibition was 17.7% (inactive).

In the case of `CS(=O)(=O)C1=NSC2=NC(=O)/C(=C\c3cccn3-c3ccccc3Cl)C(=N)N21`, the inhibition is 68.7% (active).

Consider `Cc1cc(NC(=O)OC2CCCCC2)ccc1[N+](=O)[O-]`, for which the inhibition is -7.7% (inactive).

With `CCNc1ccc(Br)cc(C(=O)/C=C/c2ccc(Cl)cc2Cl)c1=O`, the inhibition is 23.6% (inactive).

`O=C(Nc1ccc(F)cc1)Nc1nnc(-c2ccncc2)s1`: the inhibition is 50.5% (inactive). The inhibition under setting [1] was 37.8%.

As for `Cc1[nH]n(-c2ccccc2)c(=S)c1C=Nc1ccc([N+](=O)[O-])cc1`, the inhibition is 67% (active).

For the compound `Cc1ccc(/C=C/C(=O)NCC2COc3ccccc3O2)o1` (centres undefined), the inhibition was 72.5% (active).

For `CCOC(=O)N1CCN(C(=O)CSCc2ccccc2C)CC1`, the inhibition was -5.4% (inactive).

For `COc1cc(C2CC(=O)N3CN(Cc4ccccc4)CSC3=C2C#N)ccc1OCc1ccccc1` (centres undefined), the inhibition is 82.7% (inactive). Also, the inhibition under setting [1] turned out to be 44.4%.

On to `CC(=O)Oc1cc(O)c2c(c1)OC(c1ccc(OC(C)=O)c(OC(C)=O)c1)C(OC(C)=O)C2=O` (centres undefined), for which the inhibition is 8.9% (inactive).

As to `COc1ccc(N2CCN(CCNC(=O)Nc3cccc(C)c3C)CC2)cc1`, the inhibition is 0.6% (inactive).

With `Cc1ccc(S(=O)(=O)N2c3ccccc3OCC2C(C)(C)C)cc1` (centres undefined), the inhibition is 1.7% (inactive).

On to `CCN1CCCC1CNC(=O)c1cc2c(C)nc3ccccc3c2o1` (centres undefined), for which the inhibition was 5.2% (inactive).

As to `CCCNC(=O)Cn1sc2nc(C)cc(C)c2c1=O`, the inhibition was 88.4% (active).

On to `S=C(Nc1cccnc1)Nc1cccc2cnccc12`, for which the inhibition was 79.7% (inactive). For the same compound, the inhibition under setting [1] was found to be 4.7%.

On to `CCn1c(SCc2ccc(C)cc2)nnc1-c1cnccn1`, for which the inhibition is 1.9% (inactive).

On to `COc1ccc(CCN(C(=S)Nc2ccccc2)C2CC(=O)N(c3ccccc3)C2=O)cc1` (centres undefined), for which the inhibition was 6.3% (inactive).

Take `NC(=O)c1sc(=S)n2c1[nH]c(=O)c1sccc12`: the inhibition was 51.8% (active).

Consider `CC1CCCN(C(=O)c2ccc3c(c2NCCO)C(=O)c2ccccc2C3=O)C1` (centres undefined), for which the inhibition was -10.5% (inactive).

For `O=C(Nc1ccc2c(c1)nc1n2CCN(C2CCCCC2)C1)NC1CCCCC1`, the inhibition is 11.3% (inactive).

For `CNC(=S)N(CCc1cccc(C)c1)Cc1cc2cc(OC)c(OC)cc2[nH]c1=O`, the inhibition is 46.2% (inactive).

For the compound `O=C1N/C(=C/c2ccc(N3CCOCC3)o2)C(=O)N1c1ccccc1`, the inhibition was 44.8% (inactive).

For `NC(=S)n1[nH]c(-c2ccc([N+](=O)[O-])cc2)c(N=Nc2cccc(Cl)c2)c1=O`, the inhibition was 64.1% (inactive). Besides, under setting [1], the inhibition is 12.7%.

In the case of `COc1ccc(C2N(C(=O)c3ccccc3)CCN2C(=O)c2ccc(C)cc2)cc1` (centres undefined), the inhibition was -6.5% (inactive).

Regarding `O=C(N/N=C/c1ccc(O)cc1O)c1ccc(CN2C(=O)c3cccc4cccc2c34)cc1`, the inhibition is 69.5% (active).

As for `N=C1C(c2nc3ccccc3[nH]2)=C(O)CN1NC(=O)c1c[nH]c2ccccc12`, the inhibition is 2.4% (inactive).

For `C=C1CCC[C@]2(C)C[C@H]3OC(=O)C(CN(Cc4ccc(OC)c(OC)c4)CC(C)O)[C@H]3CC12` (some centres undefined), the inhibition was 6.9% (inactive).

Turning to `Cc1cc(=O)cc(C)n1-c1ccc(Cl)cc1`, the inhibition is 7.3% (inactive).

Regarding `CCOC(=O)CCCCCN1C(=O)c2cccc3cccc(c23)C1=O`, the inhibition was -9.7% (inactive).

As to `Oc1ccc(Cl)cc1C=Nc1ccc2c3c(cccc13)CC2`, the inhibition is 50.4% (inactive). In addition, the inhibition under setting [1] is 11.1%.

For `O=C(N/N=C/c1ccc([N+](=O)[O-])o1)c1cc(-c2ccncc2)nc2ccccc12`, the inhibition was 20.1% (inactive).

Consider `CC(C)c1ccc(/C=C2\SC(N3CCOCC3)=NC2=O)cc1`, for which the inhibition was -2.3% (inactive).
